The values below come from PubChem BioAssay (Tox21).

Values joined by “and” are separate entries in the source; they are usually repeats but may differ in a detail not shown here. Equal entries are not always repeated. Results filed as inconclusive are left out. Where a structure was tested more than once in an assay, its records may differ in their call. Active and inactive are the calls of the source. Unless noted, the call rests on the fitted dose curve; in most records, active means well fitted curve in the direction sought with a large enough effect in the repeat runs; inconclusive means weak or mixed curves; inactive means no such curve, though single readings can be large; an effect the other way counts as inactive or inconclusive.

A short description of experiment [1]: qHTS assay to identify small molecule antagonists of the estrogen related receptor (ERR) signaling pathway from Tox21 library - cell viability counter screen (AID 1224834). Further: nearly all actives have a fitted effect of over 30% in size. Further: potency means the concentration at half of the fitted maximal effect. In a few lines: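 Seeded ERR cells were rested 6 h at 37 C/5% CO2 before compounds, positive and negative controls or DMSO were added. Incubation continued for 17.5 h, and viability was then quantified by CellTiter-Fluor fluorescence.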
In general terms: Quantitative high-throughput screening tests each substance at several concentrations.

Experiment [2] addresses Luciferin 4-monooxygenase (Photinus pyralis) (UniProt P08659). The experiment in a line: qHTS assay to identify small molecule inhibitors of firefly luciferase (AID 1224835). Further: nearly all actives have a fitted effect of over 25% in size. Put shortly:
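Biochemical qHTS: compounds run as interplate titrations against purified firefly enzyme, with D-luciferin and ATP each at its KM concentration. Light output recorded by CCD imaging.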

A short description of experiment [3]: qHTS assay to identify small molecule agonists of the constitutive androstane receptor (CAR) signaling pathway - cell viability counter screen (AID 1224836). Further: nearly all actives have a fitted effect of over 45% in size. Further: potency means the concentration at half of the fitted maximal effect. Put shortly: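 Multiplexed viability check: HepG2-CYP2B6-hCAR cells, 15-point compound dosing, 0.75 uM PK11195 final, 23 h at 37 C, CellTiter-Fluor fluorescence.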
The nature of experiment [4]: qHTS assay to identify small molecule antagonists of the estrogen related receptor signaling pathway with the pleiotropic PPARgamma coactivator (PGC) from Tox21 10K library - cell viability counter screen (AID 1224840; active means well fitted cell-killing curve with a large enough effect in the repeat runs, not every such curve was filed as active; further: nearly all actives have a fitted effect of over 40% in size; further: potency means the concentration at half of the fitted maximal effect). In a few lines: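 Seeded PGC/ERR cells (2,000/well, 6 h, 37 C/5% CO2) get compound by pin tool; 17.5 h incubation at 37 C; CellTiter-Fluor added, 30 min, fluorescence measured.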

Experiment [5] can be described thus: qHTS assay to identify small molecule agonists of the hypoxia (HIF-1) signaling pathway - cell viability counter screen (AID 1224844; calls by dose curve; further: nearly all actives have a fitted effect of over 50% in size; further: potency means the concentration at half of the fitted maximal effect). In a few lines:
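HRE-bla ME-180; 0.5% dFBS; cpd 17 h, 37C, 5% CO2; CellTiter-Glo lum., 30 min RT, post-FRET read, same wells.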

Experiment [6] in a line: qHTS assay to identify small molecule agonists of H2AX (AID 1224845; active means well fitted activation curve with a large enough effect in the signal ratio in the repeat runs, not every such curve was filed as active; the % refers to the signal ratio). In a few lines:
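Wild-type CHO-K1 cells, plated overnight, exposed 3hr at 37C to 15 concentrations (0.76% DMSO final). Lysed, then HTRF anti-pH2AX (S139) cryptate and anti-H2AX-d2 antibodies, 24 hr room temperature; 665/620 nm emission read.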

Experiment [7] in a line: qHTS assay to identify small molecule agonists of H2AX - cell viability counter screen (AID 1224847; calls by dose curve; further: top concentration of the series differs between compounds; nearly all actives have a fitted effect of over 30% in size). Put shortly: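 After overnight plating of 1000 CHO-K1 cells per well, a 15-concentration compound series was applied for 3 hr at 37C. Luminescence from CellTiter-Glo, read following 30 min at room temperature, reflected cell viability.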
A short description of experiment [8]: qHTS RealTime-Glo MT Cell Viability Assay in HepG2 cells - 24 hour (AID 1224867). Further: nearly all actives have a fitted effect of over 50% in size. In a few lines: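 Cells + NanoLuc/prosubstrate dispensed (600 cells/well) → 5 h at 37 C/5% CO2 → compounds in DMSO transferred → 40 h incubation at 37 C, luminescence read at 0, 8, 16, 24, 32, 40 h.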
Experiment [9] can be described thus: qHTS RealTime-Glo MT Cell Viability Assay in HEK293 cells - 32 hour (AID 1224868). Further: nearly all actives have a fitted effect of over 50% in size. Further: potency means the concentration at half of the fitted maximal effect. Put shortly:
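Tox21 10K qHTS, HEK293, 600 cells/well, RealTime-Glo reagent co-dispensed with cells; 5 h preincubation, compound by pintool, 37 C, luminescence at 0–40 h.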

A short description of experiment [10]: qHTS assay to identify small molecule antagonists of the constitutive androstane receptor (CAR) signaling pathway - cell viability counter screen (AID 1224837). Further: nearly all actives have a fitted effect of over 45% in size. In a few lines:
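To flag cytotoxic false antagonists, HepG2 hCAR/CYP2B6-2.2kb cells were treated 23 hr with 15-concentration compound series and 50 nM CITCO at 37 C/5% CO2; CellTiter-Fluor fluorescence was the measured end point.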

Experiment [11] concerns the target Nuclear receptor subfamily 1 group I member 3 (Homo sapiens) (UniProt Q14994). The experiment in a line: qHTS assay to identify small molecule antagonists of the constitutive androstane receptor (CAR) signaling pathway (AID 1224838).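 Further: HepG2 cells stably expressing hCAR with CYP2B6 luciferase reporter stimulated by CITCO; nearly all actives have a fitted effect of over 40% in size.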 Put shortly: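 Human hepatoma HepG2 cells expressing hCAR and a CYP2B6 promoter (2.2 kb) luciferase construct; compound titration (15 points) with 50 nM CITCO final, 24 h at 37 C/5% CO2; luminescence via ONE-Glo after 30 min at room temperature.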

Experiment [12] addresses Thyrotropin receptor (Homo sapiens) (UniProt P16473). The experiment is described as follows: qHTS assay to identify small molecule agonists of the thyroid stimulating hormone receptor (TSHR) signaling pathway (AID 1224843; calls by dose curve; further: nearly all actives have a fitted effect of over 45% in size; further: potency means the concentration at half of the fitted maximal effect). Put shortly:
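Agonist-mode screen: TSHR HEK293 cells received test chemicals for half an hour at room temperature, then HTRF cAMP detection reagents for one hour prior to fluorescence measurement. Each chemical ran as a 15-concentration series, triplicated.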

Experiment [13] in a line: A CellTox Green Cytotoxicity Assay to monitor cytotoxicity in HEK293 cells - 0 hour (AID 1224869). Further: nearly all actives have a fitted effect of over 50% in size. Put shortly: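 Tox21 screen in HEK293: membrane-impermeant cyanine dye fluoresces on binding dead-cell DNA; compound pinned 5 h post-seeding, plates held at 37 C, signal read repeatedly through 40 h.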
Experiment [14] has as its target Nuclear receptor subfamily 1 group I member 3 (Homo sapiens) (UniProt Q14994). The experiment in a line: qHTS assay to identify small molecule agonists of the constitutive androstane receptor (CAR) signaling pathway (AID 1224839). Further: nearly all actives have a fitted effect of over 15% in size. Further: potency means the concentration at half of the fitted maximal effect.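 On activation: HepG2 cells stably carrying human CAR and a CYP2B6 luciferase reporter.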 Put shortly:
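Using human hepatoma HepG2 cells engineered with hCAR and a CYP2B6-2.2kb reporter, 15-concentration compound series were incubated 24 h alongside PK11195 at 0.75 uM final, with luminescence quantified afterwards.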

Experiment [15] can be described thus: qHTS assay to identify small molecule agonists of the hypoxia (HIF-1) signaling pathway (AID 1224846; active means well fitted activation curve with a large enough effect in the signal ratio in the repeat runs, not every such curve was filed as active; the % refers to the signal ratio). In a few lines:
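Reporter induction in HRE-bla ME-180 cells is taken as agonism: cells sit 5 hrs after plating, receive compounds or DMSO only, incubate 17 hrs at 37C under 5% CO2, and are loaded with CCF4-AM for beta-lactamase FRET measurement.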

Experiment [16] in a line: qHTS assay to identify small molecule antagonists of the estrogen related receptor signaling pathway with the pleiotropic PPARgamma coactivator (PGC) from Tox21 10K library (AID 1224841; call rule not given here). Put shortly:
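Test chemicals dissolved in DMSO were applied to pre-incubated (6 h) PGC/ERR cells at 2,000 cells/well for an 18 h, 37 C treatment; reporter luminescence was then read using One-Glo.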

Experiment [17] can be described thus: qHTS assay to identify small molecule agonists of the estrogen related receptor signaling pathway with the pleiotropic PPARgamma coactivator (PGC) from Tox21 10K library (AID 1224842). Further: nearly all actives have a fitted effect of over 15% in size. Put shortly: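 PGC/ERR reporter cell line, 2,000 cells per well, incubated 6 h at 37 C before 23 nL compound in DMSO was added. After 18 h at 37 C, One-Glo luminescence read following 30 min at room temperature.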

Experiment [18] is described as follows: qHTS assay to identify small molecule antagonists of the estrogen related receptor (ERR) signaling pathway from Tox21 library (AID 1224848). Further: nearly all actives have a fitted effect of over 50% in size. Put shortly:
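Quantitative high-throughput format: ERR reporter cells (2,000/well) pre-incubated 6 h, treated 18 h at 37 C with compounds in DMSO alongside positive and negative controls, then read by ONE-Glo luminescence.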

The nature of experiment [19]: qHTS assay to identify small molecule agonists of the estrogen related receptor (ERR) signaling pathway from Tox21 library (AID 1224849; calls by dose curve; further: nearly all actives have a fitted effect of over 15% in size). The conditions noted are these: ERR reporter cell line, ONE-Glo luciferase, 18 h; at 92.4 µM (top of the series). In a few lines:
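Tox21 compounds tested for ERR agonism in an NTP reporter cell line: 18 h treatment at 37 C, then ONE-Glo luminescence.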
On the % scale 0 is the no-effect control and ±100 the full control effect.

Chain of Nuclear receptor subfamily 1 group I member 3 (Homo sapiens) (Q14994 whole entry, looked up): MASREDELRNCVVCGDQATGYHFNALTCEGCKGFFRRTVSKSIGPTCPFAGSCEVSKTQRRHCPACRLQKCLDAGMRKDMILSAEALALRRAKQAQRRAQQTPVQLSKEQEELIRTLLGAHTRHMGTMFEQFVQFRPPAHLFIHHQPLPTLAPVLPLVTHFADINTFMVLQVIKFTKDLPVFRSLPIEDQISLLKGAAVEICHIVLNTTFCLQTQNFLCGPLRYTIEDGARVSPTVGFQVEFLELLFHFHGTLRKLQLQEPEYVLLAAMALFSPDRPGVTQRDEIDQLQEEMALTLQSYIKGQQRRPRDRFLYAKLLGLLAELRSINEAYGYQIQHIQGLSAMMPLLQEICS
Chain of Thyrotropin receptor (Homo sapiens) (P16473 whole entry, looked up): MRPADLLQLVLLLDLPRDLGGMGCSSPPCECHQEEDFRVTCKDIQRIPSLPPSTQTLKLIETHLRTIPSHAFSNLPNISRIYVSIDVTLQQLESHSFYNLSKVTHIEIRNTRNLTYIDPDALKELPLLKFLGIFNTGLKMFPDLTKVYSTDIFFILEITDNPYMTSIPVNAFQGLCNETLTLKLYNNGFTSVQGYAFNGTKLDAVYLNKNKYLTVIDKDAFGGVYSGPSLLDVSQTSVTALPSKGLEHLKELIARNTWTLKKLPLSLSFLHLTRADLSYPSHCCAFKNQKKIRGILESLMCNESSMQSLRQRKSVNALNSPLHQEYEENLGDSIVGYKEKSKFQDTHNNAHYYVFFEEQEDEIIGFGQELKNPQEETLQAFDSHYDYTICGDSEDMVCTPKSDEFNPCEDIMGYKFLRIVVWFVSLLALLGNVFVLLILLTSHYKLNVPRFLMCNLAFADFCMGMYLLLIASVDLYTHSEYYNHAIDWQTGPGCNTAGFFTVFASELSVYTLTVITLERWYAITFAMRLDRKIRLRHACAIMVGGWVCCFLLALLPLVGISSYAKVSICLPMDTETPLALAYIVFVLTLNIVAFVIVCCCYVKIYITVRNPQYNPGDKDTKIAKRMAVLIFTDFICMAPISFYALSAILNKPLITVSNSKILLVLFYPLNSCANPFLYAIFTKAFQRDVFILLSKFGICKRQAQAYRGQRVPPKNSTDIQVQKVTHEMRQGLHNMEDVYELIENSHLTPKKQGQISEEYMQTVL
Chain of Luciferin 4-monooxygenase (Photinus pyralis) (P08659 whole entry, looked up): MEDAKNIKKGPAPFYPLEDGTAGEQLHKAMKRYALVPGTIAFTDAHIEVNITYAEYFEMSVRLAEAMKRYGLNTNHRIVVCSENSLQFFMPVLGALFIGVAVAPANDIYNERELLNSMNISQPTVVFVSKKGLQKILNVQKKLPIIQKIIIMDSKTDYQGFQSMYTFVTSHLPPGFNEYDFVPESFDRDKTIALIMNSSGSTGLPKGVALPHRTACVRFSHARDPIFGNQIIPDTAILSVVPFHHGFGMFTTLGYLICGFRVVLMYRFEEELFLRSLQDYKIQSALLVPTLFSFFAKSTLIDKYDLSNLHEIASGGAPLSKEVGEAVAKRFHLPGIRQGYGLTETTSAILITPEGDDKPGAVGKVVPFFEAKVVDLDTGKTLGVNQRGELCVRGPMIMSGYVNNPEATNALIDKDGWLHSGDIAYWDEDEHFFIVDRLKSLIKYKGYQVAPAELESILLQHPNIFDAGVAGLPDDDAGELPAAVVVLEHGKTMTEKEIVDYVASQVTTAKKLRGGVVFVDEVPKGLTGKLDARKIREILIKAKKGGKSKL

As to `CCC(=O)O`, the Potency result in [1], in experiment [2], in [3], in experiment [4], in experiment [5] and in experiment [6] was “inactive” in each case. The Potency entry in experiment [7], in [8] and in experiment [9] was “inactive” in each case.

Consider `C=C1CC[C@H](O)CC1=C/C=C1\CCC[C@]2(C)[C@@H]([C@H](C)/C=C/[C@H](C)C(C)C)CC[C@@H]12`, for which the Potency entry in experiment [2], in [3], in experiment [10], in [11], in [4] and in experiment [8] was “inactive” each time. Moreover, the Potency result in experiment [13] was “inactive”. Moreover, the Potency is 21.5 µM (active) and 34.4 µM (active) in experiment [12]; 43.3 µM (active) and 34.7 µM (active) in experiment [5]; 48.5 µM (active) and 43.6 µM (active) in experiment [9].

For `COC(=O)Nc1nc2ccc(Sc3ccccc3)cc2[nH]1`, the Potency entry in experiment [1], in [3], in experiment [4], in [12], in experiment [5] and in experiment [7] was “inactive” in each case. For the same compound, the Potency result in [8] and in experiment [13] was “inactive” each time. Further, the Potency in [14] was 4.33 µM (active); in [9], 692 nM (active) and 848 nM (active).

In the case of `Oc1ccc2ccccc2c1`, the Potency entry in [1], in experiment [3], in [4], in experiment [12], in experiment [6] and in [8] was “inactive” throughout. For the same compound, the Potency result in experiment [9] and in [13] was “inactive” throughout. The Potency in experiment [5] is 35.5 µM (active).

For `CC1COc2ccccc2N1C(=O)C(Cl)Cl` (stereo not drawn), the Potency entry in experiment [2], in experiment [11], in experiment [4], in [12], in experiment [5] and in experiment [6] was “inactive” in each case. The Potency result in experiment [7], in experiment [8] and in experiment [9] was “inactive” in each case. Also, the figures for the Potency in experiment [3] and in experiment [14] were 27.3 µM (active) and 48.5 µM (active), respectively. Moreover, the compound was called inactive in experiment [15].

For the compound `c1ccc2ccccc2c1`, the Potency entry in experiment [1], in [2], in experiment [3], in experiment [4], in experiment [16] and in [17] was “inactive” each time. The Potency result in [12], in experiment [5], in [6], in [7], in experiment [18] and in experiment [8] was “inactive” in each case. For the same compound, the Potency entry in [9] is “inactive”. In experiment [15], the result was inactive. Moreover, the activity change, positive = activation in experiment [19] was 7.43% (inactive) and 7.09% (inactive).

In the case of `Cc1cc(NS(=O)(=O)c2ccc(N)cc2)no1`, the Potency result in experiment [1], in experiment [3], in [14], in [4], in experiment [12] and in experiment [5] was “inactive” in each case. Moreover, the Potency result in experiment [7], in [8], in experiment [9] and in [13] was “inactive” each time.

On to `C=C(C)C(=O)OCCC[Si](OC)(OC)OC`, for which the Potency result in experiment [1], in experiment [2], in experiment [3], in experiment [4], in [12] and in experiment [5] was “inactive” in each case. Besides, the Potency entry in experiment [6], in experiment [8], in [9] and in experiment [13] was “inactive” throughout. The compound was called inactive in experiment [15].

On to `NC(=O)NNc1ccccc1`, for which the Potency result in experiment [1], in experiment [3], in [10], in experiment [14], in experiment [4] and in [12] was “inactive” each time. The Potency result in experiment [5], in experiment [6], in [8] and in experiment [9] was “inactive” throughout.

In the case of `O=C1N=C(O)CN1/N=C/c1ccc(-c2ccc([N+](=O)[O-])cc2)o1`, the Potency in experiment [1] was 43.3 µM (active) and 26.6 µM (active); in [4], 48.6 µM (active) and inactive. The Potency entry in experiment [10], in experiment [11], in experiment [14], in [12], in [5] and in [6] was “inactive” throughout. In addition, the Potency entry in experiment [7], in [8], in [9] and in experiment [13] was “inactive” throughout.
